Potency, outcome and max activation data for nine compounds are collected here from PubChem BioAssay (Tox21).

Unmarked numbers belong to inactive results. Inconclusive results are not listed. Activity calls are given as the source filed them. Calls follow the shape of the dose curve; as a rule, active = well fitted curve in the direction sought with a large enough effect in the repeat runs; inconclusive = weak or mixed curves; inactive = no such curve, though single readings can be large; an effect the other way counts as inactive or inconclusive.

The nature of test [1]: Human pregnane X receptor (PXR) small molecule agonists, qHTS cell viability counter screen (AID 1346977). Also: nearly all actives have a fitted effect of over 50% in size. The essentials: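 After a 5hr pre-incubation, PXR-Luc HepG2 cells received compounds plus positive control in DMSO and were kept 24hr at 37C. Cell viability was quantified by fluorescence from CellTiter-Fluor added for the final hour.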
In general terms: qHTS replaces the single test concentration by a dilution series.

A short description of test [2]: Caspase-3/7 induction in CHO-K1 cells by small molecules, qHTS cell viability counter screen (AID 1346979). Also: nearly all actives have a fitted effect of over 35% in size. Also: potency is read from the fitted curve at half-maximal effect. The method, boiled down: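 Multiplexed with Caspase-Glo 3/7 in CHO-K1 cells, this counter screen added CellTiter-Fluor after 16hr of compound exposure and recorded fluorescence 1hr later.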
Test [3] is described as follows: Caspase-3/7 induction in CHO-K1 cells by small molecules, qHTS assay (AID 1346980). Also: nearly all actives have a fitted effect of over 15% in size. The essentials:
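Wild-type CHO-K1 cells exposed to compounds for 17hr at 37 C, 5% CO2. Caspase-3/7 activity then measured by Caspase-Glo 3/7 luminescence after 30min at room temperature.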

A short description of test [4]: Caspase-3/7 induction in HepG2 cells by small molecules, qHTS cell viability counter screen (AID 1346981). Also: nearly all actives have a fitted effect of over 30% in size. Also: potency is read from the fitted curve at half-maximal effect. The method, boiled down:
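Wild-type HepG2 cells, 2,000/well, settled 5 hr at 37 C, 5% CO2 before compound addition. Viability read by CellTiter-Fluor fluorescence, reagent added after 16 hr compound exposure, then 1 hr at 37C, in the same wells as the caspase read.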

The target of test [5] is Nuclear receptor subfamily 1 group I member 2 (Homo sapiens) (UniProt O75469). The test is described as follows: Human pregnane X receptor (PXR) small molecule agonists, qHTS assay (AID 1346982). Also: nearly all actives have a fitted effect of over 35% in size. Also: potency is read from the fitted curve at half-maximal effect. The essentials: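 PXR-Luc HepG2 reporter cells (CYP3A4-driven luciferase) in 5% charcoal-stripped FBS medium, plated 5 h before compound addition, then treated 24 h at 37C. Luciferase read by ONE-Glo luminescence after 30 min at room temperature.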

The target in test [6] is Cytochrome P450 2D6 (Homo sapiens) (UniProt P10635). In words: Cytochrome P450 Family 2 Subfamily D Member 6 (CYP2D6) small molecule antagonists: luciferase reporter qHTS assay (AID 1671196). Also: nearly all actives have a fitted effect of over 50% in size. Also: potency is read from the fitted curve at half-maximal effect. The essentials: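 Cell-free P450-Glo system: CYP2D6 with proluciferin substrate was pre-incubated with compound for 10 min, then reacted with NADPH regeneration for 1 h at room temperature. Luciferin product was detected after 20 min, and data were reported as relative luminescence units.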
(Reporter assays use an easily measured gene product as a stand-in for the process of interest.)

Test [7] addresses Cytochrome P450 2C9 (Homo sapiens) (UniProt P11712). The test is described as follows: Cytochrome P450 Family 2 Subfamily C Member 9 (CYP2C9) small molecule antagonists: luciferase reporter qHTS assay (AID 1671198). Also: nearly all actives have a fitted effect of over 50% in size. Also: potency is read from the fitted curve at half-maximal effect. The essentials: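 P450-Glo proluciferin substrate with CYP2C9 enzyme; 10 min RT preincubation, then NADPH regeneration 1 h at 37C; luciferin detection reagent 20 min RT, luminescence in relative luminescence units.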

Test [8] addresses Cytochrome P450 1A2 (Homo sapiens) (UniProt P05177). In words: Cytochrome P450 Family 1 Subfamily A Member 2 (CYP1A2) small molecule antagonists: luciferase reporter qHTS assay (AID 1671199). Also: nearly all actives have a fitted effect of over 50% in size. Also: potency is read from the fitted curve at half-maximal effect. The method, boiled down: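 P450-Glo CYP1A2 enzyme–proluciferin substrate mix with compound 10 min at room temperature, then NADPH regeneration 1 h at room temperature. Luciferin detection reagent added, luminescence read after 20 min; furafylline positive control.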

Test [9] has as its target Cytochrome P450 3A4 (Homo sapiens) (UniProt P08684). In words: Cytochrome P450 Family 3 Subfamily A Member 4 (CYP3A4) small molecule antagonists: luciferase reporter qHTS assay (AID 1671201). Also: nearly all actives have a fitted effect of over 50% in size. Also: potency is read from the fitted curve at half-maximal effect. The essentials:
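Room-temperature assay throughout: 10 min compound–enzyme/substrate preincubation, 1 h reaction after NADPH regeneration solution, 20 min detection. Luciferin formed from proluciferin substrate is quantified by luminescence.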

Test [10] in a line: Caspase-3/7 induction in HepG2 cells by small molecules, qHTS assay (AID 1346978). Also: nearly all actives have a fitted effect of over 15% in size. The method, boiled down: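 Wild-type HepG2 cells, 2,000/well, settled 5 hr at 37 C and 5% CO2, then compound-treated for 17 hr; caspase-3/7 activity read by luminescent Caspase-Glo 3/7 after 30 min at room temperature.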
In test [11] the target is Cytochrome P450 2C19 (Homo sapiens) (UniProt P33261). In words: Cytochrome P450 Family 2 Subfamily C Member 19 (CYP2C19) small molecule antagonists: luciferase reporter qHTS assay (AID 1671197). Also: nearly all actives have a fitted effect of over 65% in size. Also: potency is read from the fitted curve at half-maximal effect. The method, boiled down: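 Luminescent readout of CYP2C19 activity: luciferin product detected 20 min after adding detection reagent. Before that, compound and enzyme-substrate mix preincubated 10 min at room temperature; NADPH-regenerating system started a 1 h, 37C reaction. Ketoconazole as positive control.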

Test [12] has as its target Voltage-gated inwardly rectifying potassium channel KCNH2 (Homo sapiens) (UniProt Q12809). The test is described as follows: Human Ether-a-go-go-Related Gene (hERG) channel small molecule antagonists: fluorescence cell-based qHTS assay (AID 1671200). Also: nearly all actives have a fitted effect of over 50% in size. Also: potency is read from the fitted curve at half-maximal effect. The essentials: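 Cell line hERG-U2OS; dye FluxOR II, 1 h RT dark; Tl+ stimulus; ex 480/em 540 nm, read each second for 2 min.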
Background: The hERG channel carries a current that helps repolarise heart muscle cells.

Test [13] addresses Nuclear receptor subfamily 1 group I member 2 (Rattus norvegicus) (UniProt Q9R1A7). The test is described as follows: Rat pregnane X receptor (rPXR) activation by small molecules, qHTS assay (AID 1346983). Also: nearly all actives have a fitted effect of over 20% in size. Particulars: rPXR luciferase reporter cells, One-Glo luminescence, 24 h; max activation: hits give high values. The method, boiled down: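 Cell-based rPXR activation assay: rPXR cells, 2,000 per well, rested 5hr at 37 C, then exposed to compounds in DMSO for 24 hr at 37 C. Luciferase activity read by One-Glo luminescence after 30 min at room temperature.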

The target in test [14] is Nuclear receptor subfamily 1 group I member 2 (Homo sapiens) (UniProt O75469). In words: Human pregnane X receptor (PXR) activation by small molecules, qHTS assay (AID 1346985). Also: nearly all actives have a fitted effect of over 40% in size. The essentials: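 DPX-2 cells (HepG2 co-transfected with a PXR response element and a CYP3A4-promoter luciferase construct) were seeded at 2,000 per well, rested 5 hr at 37C, then exposed to DMSO-dissolved compounds for 24 hr. Activation was read as luciferase luminescence.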

Test [15] shares this target. The test is described as follows: CYP3A4 induction through human pregnane X receptor (PXR) by small molecules, qHTS assay (AID 1346984). Also: nearly all actives have a fitted effect of over 40% in size. The method, boiled down: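 DPX-2 HepG2 cells carrying a PXR response element and CYP3A4-promoter luciferase construct, treated with compounds 24 hr at 37C. Then P450-Glo CYP3A4 Luciferin-IPA substrate (3uM final) for 3 hr at 37C, One-Glo added, luminescence read.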
% is scaled to controls: 0 for no effect and ±100 for the full control effect.

Sequence of Cytochrome P450 1A2 (Homo sapiens) (P05177 whole entry, looked up): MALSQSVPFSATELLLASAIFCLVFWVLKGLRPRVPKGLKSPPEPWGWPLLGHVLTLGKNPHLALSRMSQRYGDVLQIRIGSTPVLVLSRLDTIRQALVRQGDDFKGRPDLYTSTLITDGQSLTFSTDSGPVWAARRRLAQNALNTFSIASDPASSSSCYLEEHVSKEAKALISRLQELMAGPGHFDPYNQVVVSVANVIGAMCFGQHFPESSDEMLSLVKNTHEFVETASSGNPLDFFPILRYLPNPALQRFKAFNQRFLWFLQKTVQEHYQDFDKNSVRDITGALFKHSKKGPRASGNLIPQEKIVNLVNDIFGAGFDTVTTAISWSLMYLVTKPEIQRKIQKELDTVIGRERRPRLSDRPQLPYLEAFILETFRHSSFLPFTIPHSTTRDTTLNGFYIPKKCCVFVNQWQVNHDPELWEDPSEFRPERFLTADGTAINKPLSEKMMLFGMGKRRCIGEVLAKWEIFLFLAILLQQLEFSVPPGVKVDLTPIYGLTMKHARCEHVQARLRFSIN
Sequence of Nuclear receptor subfamily 1 group I member 2 (Rattus norvegicus) (Q9R1A7 whole entry, looked up): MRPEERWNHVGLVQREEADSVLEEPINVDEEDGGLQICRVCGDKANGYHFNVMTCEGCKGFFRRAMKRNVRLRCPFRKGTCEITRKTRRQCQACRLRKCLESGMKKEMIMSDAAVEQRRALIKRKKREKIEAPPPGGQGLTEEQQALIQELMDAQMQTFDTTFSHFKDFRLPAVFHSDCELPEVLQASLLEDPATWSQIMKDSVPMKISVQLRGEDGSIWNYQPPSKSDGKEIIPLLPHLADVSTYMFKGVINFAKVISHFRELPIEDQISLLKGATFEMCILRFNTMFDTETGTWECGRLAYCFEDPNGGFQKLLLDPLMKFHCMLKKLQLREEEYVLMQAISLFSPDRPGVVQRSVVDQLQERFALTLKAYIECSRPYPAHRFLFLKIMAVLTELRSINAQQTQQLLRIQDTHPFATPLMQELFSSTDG
Sequence of Cytochrome P450 2C19 (Homo sapiens) (P33261 whole entry, looked up): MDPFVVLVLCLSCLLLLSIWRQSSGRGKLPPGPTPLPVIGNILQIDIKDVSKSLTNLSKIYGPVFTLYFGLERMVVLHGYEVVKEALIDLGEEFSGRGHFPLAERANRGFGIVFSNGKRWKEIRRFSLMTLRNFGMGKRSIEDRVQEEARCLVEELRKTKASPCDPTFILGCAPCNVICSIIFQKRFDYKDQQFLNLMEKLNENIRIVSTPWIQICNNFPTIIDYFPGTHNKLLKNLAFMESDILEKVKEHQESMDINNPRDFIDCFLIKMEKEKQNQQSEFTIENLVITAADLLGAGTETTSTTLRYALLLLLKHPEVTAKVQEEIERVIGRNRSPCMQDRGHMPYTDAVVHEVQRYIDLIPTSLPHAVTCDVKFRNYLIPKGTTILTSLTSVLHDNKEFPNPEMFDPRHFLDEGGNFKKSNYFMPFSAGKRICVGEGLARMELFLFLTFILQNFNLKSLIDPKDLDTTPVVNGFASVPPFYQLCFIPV
Sequence of Cytochrome P450 2C9 (Homo sapiens) (P11712 whole entry, looked up): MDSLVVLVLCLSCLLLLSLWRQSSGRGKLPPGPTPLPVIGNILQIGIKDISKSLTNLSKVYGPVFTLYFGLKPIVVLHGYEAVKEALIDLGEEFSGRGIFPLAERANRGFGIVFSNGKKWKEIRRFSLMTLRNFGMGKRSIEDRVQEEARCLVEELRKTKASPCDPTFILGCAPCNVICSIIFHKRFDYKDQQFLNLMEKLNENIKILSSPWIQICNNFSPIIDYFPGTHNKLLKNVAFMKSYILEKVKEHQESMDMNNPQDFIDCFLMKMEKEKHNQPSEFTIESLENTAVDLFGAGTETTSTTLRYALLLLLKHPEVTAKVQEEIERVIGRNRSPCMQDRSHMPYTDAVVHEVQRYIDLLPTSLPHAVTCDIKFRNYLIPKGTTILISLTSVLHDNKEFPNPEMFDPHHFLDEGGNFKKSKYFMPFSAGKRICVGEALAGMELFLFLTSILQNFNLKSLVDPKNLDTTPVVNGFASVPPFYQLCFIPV
Sequence of Voltage-gated inwardly rectifying potassium channel KCNH2 (Homo sapiens) (Q12809 whole entry, looked up): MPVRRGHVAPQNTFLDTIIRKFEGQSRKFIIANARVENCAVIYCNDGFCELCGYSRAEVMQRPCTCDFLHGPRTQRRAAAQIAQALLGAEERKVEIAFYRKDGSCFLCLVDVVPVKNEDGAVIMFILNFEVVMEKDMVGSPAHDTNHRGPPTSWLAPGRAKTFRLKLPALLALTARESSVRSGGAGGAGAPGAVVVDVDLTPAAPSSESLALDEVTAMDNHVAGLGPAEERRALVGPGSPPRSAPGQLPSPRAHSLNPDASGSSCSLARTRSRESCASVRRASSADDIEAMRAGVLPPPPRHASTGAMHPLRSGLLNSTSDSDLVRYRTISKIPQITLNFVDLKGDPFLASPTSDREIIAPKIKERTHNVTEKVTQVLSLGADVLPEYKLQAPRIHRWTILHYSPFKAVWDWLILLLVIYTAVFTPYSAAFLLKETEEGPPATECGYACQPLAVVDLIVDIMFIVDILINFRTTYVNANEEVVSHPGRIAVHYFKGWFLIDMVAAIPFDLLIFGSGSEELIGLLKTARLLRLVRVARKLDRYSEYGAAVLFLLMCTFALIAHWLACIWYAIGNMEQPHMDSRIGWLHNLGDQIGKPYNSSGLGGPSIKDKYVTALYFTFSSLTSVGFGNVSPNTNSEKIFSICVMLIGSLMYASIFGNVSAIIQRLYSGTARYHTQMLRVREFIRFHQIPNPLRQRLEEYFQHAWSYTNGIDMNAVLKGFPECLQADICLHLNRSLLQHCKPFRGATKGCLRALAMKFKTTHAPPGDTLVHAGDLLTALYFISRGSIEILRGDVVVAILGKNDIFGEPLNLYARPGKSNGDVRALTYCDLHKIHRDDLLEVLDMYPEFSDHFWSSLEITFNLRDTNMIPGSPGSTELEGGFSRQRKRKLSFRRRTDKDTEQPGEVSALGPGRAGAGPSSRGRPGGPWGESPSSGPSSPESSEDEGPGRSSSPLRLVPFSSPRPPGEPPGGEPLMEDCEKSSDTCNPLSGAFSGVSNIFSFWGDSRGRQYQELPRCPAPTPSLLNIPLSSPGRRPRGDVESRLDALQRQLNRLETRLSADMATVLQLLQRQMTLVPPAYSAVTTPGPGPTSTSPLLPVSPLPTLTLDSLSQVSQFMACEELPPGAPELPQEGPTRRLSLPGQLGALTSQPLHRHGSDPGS
Sequence of Cytochrome P450 2D6 (Homo sapiens) (P10635 whole entry, looked up): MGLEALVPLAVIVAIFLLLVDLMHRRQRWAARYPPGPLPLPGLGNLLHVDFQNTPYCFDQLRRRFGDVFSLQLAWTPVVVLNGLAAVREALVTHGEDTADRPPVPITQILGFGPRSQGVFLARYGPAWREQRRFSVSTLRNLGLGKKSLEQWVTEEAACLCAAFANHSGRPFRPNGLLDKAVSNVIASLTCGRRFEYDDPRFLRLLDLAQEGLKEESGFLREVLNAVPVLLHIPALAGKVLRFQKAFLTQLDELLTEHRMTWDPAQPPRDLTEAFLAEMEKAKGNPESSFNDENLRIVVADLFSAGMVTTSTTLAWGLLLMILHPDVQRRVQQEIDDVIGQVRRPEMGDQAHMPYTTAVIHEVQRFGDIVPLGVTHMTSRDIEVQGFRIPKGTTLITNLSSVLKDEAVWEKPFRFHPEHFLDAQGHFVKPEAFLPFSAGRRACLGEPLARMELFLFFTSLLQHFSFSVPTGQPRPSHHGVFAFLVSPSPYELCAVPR
Sequence of Nuclear receptor subfamily 1 group I member 2 (Homo sapiens) (O75469 whole entry, looked up): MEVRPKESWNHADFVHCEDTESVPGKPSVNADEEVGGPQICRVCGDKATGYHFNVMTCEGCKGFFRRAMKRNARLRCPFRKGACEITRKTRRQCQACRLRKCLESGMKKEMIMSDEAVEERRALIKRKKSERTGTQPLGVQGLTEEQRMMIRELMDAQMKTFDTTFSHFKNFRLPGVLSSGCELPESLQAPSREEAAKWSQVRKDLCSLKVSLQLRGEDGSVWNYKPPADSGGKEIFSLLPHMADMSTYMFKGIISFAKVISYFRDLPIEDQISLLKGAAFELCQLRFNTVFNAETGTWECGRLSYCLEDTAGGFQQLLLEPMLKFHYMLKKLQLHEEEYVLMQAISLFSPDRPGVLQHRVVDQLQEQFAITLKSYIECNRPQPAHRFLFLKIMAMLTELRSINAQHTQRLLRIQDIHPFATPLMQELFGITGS
Sequence of Cytochrome P450 3A4 (Homo sapiens) (P08684 whole entry, looked up): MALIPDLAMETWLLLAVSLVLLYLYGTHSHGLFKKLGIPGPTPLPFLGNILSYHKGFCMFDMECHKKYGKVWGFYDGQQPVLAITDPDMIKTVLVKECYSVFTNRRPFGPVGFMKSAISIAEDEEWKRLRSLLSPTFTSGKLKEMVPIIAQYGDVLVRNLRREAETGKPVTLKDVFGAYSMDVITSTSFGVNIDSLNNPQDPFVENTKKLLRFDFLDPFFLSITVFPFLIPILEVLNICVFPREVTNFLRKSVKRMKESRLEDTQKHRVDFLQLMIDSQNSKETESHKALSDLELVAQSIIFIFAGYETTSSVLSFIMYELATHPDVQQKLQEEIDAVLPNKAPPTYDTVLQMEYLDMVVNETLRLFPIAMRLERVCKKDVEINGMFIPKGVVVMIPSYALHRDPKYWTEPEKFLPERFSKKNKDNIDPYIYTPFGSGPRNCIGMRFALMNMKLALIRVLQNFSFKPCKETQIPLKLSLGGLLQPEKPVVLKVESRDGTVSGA

Turning to `C/C(=N/NC(=O)c1ccncc1)C(=O)O`, the Potency entry in test [1], in test [2], in [4], in test [5], in test [6] and in test [7] was “inactive” in each case. In addition, the Potency entry in [8] and in test [9] was “inactive” each time. Also, the outcome in [3] was inactive.
Regarding `CSc1ccc(Oc2ccc(S(N)(=O)=O)cc2CN(C)C)cc1C`, the Potency entry in test [10], in [4] and in test [9] was “inactive” in each case. In addition, the outcome in test [3] was inactive. Also, the Potency in [5] is 19.3 µM (active); in test [11], 35.6 µM (active); in test [8], 63.3 µM (active); in test [12], 6.92 µM (active).
In the case of `NC(=O)N(O)[C@@H]1COc2cc(OCc3ccccc3)ccc21`, the Potency result in [10] and in test [4] was “inactive” throughout. In addition, the Potency in test [2] was 24.3 µM (active); in [5] it was 12.2 µM (active); in test [6], 10 µM (active); in test [11] it was 5.03 µM (active); in test [7], 7.96 µM (active); in test [8], 5.03 µM (active). For the same compound, the Potency in test [9] is 2.52 µM (active). The compound was classed as inactive in test [3].
For `O=C1OCCN1/N=C/c1ccc([N+](=O)[O-])o1`, the Potency entry in test [10], in [4], in test [5] and in test [14] was “inactive” throughout. Also, the outcome in test [3] was inactive. Besides, in test [13], the max activation was -6.39%.
Regarding `OC(CCCN1CCCCC1)(c1ccccc1)c1ccccc1`, the Potency entry in [10], in test [2], in test [4], in [5], in [7] and in [8] was “inactive” in each case. Also, the Potency result in test [12] was “inactive”. In addition, the outcome in test [3] was inactive. In addition, the Potency in [6] is 0.11 µM (active).
Consider `CO/N=C1\CN(c2nc3c(cc2F)c(=O)c(C(=O)O)cn3C2CC2)CC1CN` (centres undefined), for which the Potency entry in test [1], in test [4], in [5], in test [15], in [14] and in [6] was “inactive” each time. Moreover, the Potency entry in test [11], in [7], in [8] and in test [9] was “inactive” throughout. Moreover, the outcome in [3] was inactive. Moreover, in [13], the max activation is -0.199%.
Turning to `CCCCN(CCCC)CCCOC(=O)c1ccc(N)cc1`, the Potency entry in [10], in test [2], in [4], in test [5], in test [15] and in test [14] was “inactive” each time. In addition, the Potency result in test [7], in test [8] and in test [9] was “inactive” in each case. Besides, the compound was called inactive in test [3]. In addition, in test [13], the max activation was 0.416%. For the same compound, the Potency in test [12] was 9.52 µM (active).
`COCCOC`: the Potency result in [10] and in test [12] was “inactive” each time. Moreover, the results for the Potency in [2] and in test [4] were 14.6 µM (active) and 13 µM (active), respectively. The result in test [3] was inactive.
For `CCOC(=O)N1CCC(n2c(=O)[nH]c3cc(Cl)ccc32)CC1`, the Potency result in test [10], in [5], in [6], in test [12] and in test [9] was “inactive” each time. In test [3], the compound was classed as inactive. Also, the Potency in test [11] and in test [7] was 9.77 µM (active) throughout.
